Test results as given in PubChem BioAssay (NCI).
Where “and” joins values, the source holds several entries; their conditions need not be identical. Equal values may be shown once. This is part of a sample that, as a whole, favours compounds with a hit. Of some 79,000 tested, about 15% had one in any assay. The source holds several records for some structures; these can differ, active in one and inactive in another. Calls of active or inactive are those of the source. Cut-off read from the data, not from the text of the source: active = growth inhibition above about 70%; inactive = the rest.

Legend:
[1] = NCI Yeast Anticancer Drug Screen. Data for the rad50 strain (AID 155);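 note: 0% = growth of vehicle-only cultures of the same strain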; settings: S. cerevisiae rad50 strain growth inhibition; at 50.0 µM; stronger effect = higher value
In short: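 DNA repair mutant yeast, compound exposure, growth read-out; inhibition is taken relative to vehicle.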

[2] = NCI Yeast Anticancer Drug Screen. Data for the mec2-1 strain (AID 157); settings: S. cerevisiae mec2-1 strain, at 50.0 µM, stronger effect = higher value
In short: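 Yeast mec2-1 mutant treated with compound. Readout: growth inhibition vs vehicle controls.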

[3] = NCI Yeast Anticancer Drug Screen. Data for the sgs1 mgt1 strain (AID 161);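 note: 0% = growth of cultures given vehicle only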; settings: S. cerevisiae sgs1 mgt1 strain, at 50.0 µM, stronger effect = higher value
In short: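 Test agents were incubated with a DNA-repair-mutant yeast strain. Growth was then read and compared against vehicle-treated controls.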

[4] = NCI Yeast Anticancer Drug Screen. Data for the cln2 rad14 strain (AID 165);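 note: 0% = growth equal to vehicle treated cultures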; settings: S. cerevisiae cln2 rad14 strain, at 50.0 µM, stronger effect = higher value
In short: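 cln2 rad14 yeast strain; compound exposure; growth inhibition read vs vehicle controls.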

[5] = NCI Yeast Anticancer Drug Screen. Data for the bub3 strain (AID 167); settings: S. cerevisiae bub3 mutant strain, at 50.0 µM, stronger effect = higher value
In short: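 In this screen, a yeast mutant lacking normal mitotic checkpoint function is challenged with compound. Relative growth versus vehicle gives the inhibition value.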

[6] = NCI Yeast Anticancer Drug Screen. Data for the mlh1 rad18 strain (AID 175); settings: S. cerevisiae mlh1 rad18 strain growth inhibition; at 50.0 µM; stronger effect = higher value
In short: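 Yeast w/ defined DNA-repair lesions; compound exposure; growth vs vehicle controls → % inhibition.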

Measured: growth inhibition

CCc1ccc(NCc2cc(OC)c(OC)c(OC)c2)cc1
inactive: [1] 22.8% and 3.85% | [2] -3.9% and -6.2% | [3] 25.9% and 33% | [4] -4.45% and -2.55% | [5] 40% and 38.9% | [6] -55.3% and -23.8%

C/C(C=O)=C\c1ccc(N(C)C)cc1
inactive: [1] -36.5% and 5% | [2] -21.8% and 2.5% | [3] -20.6% and -13.9% | [4] -44.8% and 13.2% | [5] 16.5% and 8.5% | [6] -4.45% and 13.6%

NNc1nc2c(N)ncnc2n1C1OC(CO)C(O)C1O (stereo not given)
inactive: [1] -7% and 14% | [2] -5.05% and 15.8% | [3] 17.4% and 4.95% | [4] -21.1% and 15.2% | [5] 14.8% and 13.1% | [6] -5.95% and 10.6%

OCC(O)C(O)C1OC(O)C(O)C(O)C1O (stereo not given)
inactive: [1] 1.1% and -15.8% | [2] 0.45% and -15.2% | [3] 3.1% and -4.25% | [4] -8.25% and -17.1% | [5] 0.25% and -1.65% | [6] 7.85% and -7.65%

C1OC2COCOC2C2OCOCC2O1 (stereo not given)
inactive: [1] -22.8% and -3% | [2] -17.2% and -9.95% | [3] -17.4% and -7.85% | [4] -33.5% and -14.5% | [5] -13.3% and 0.85% | [6] -4.45% and -4.65%

COC1OC(COC(=O)NCCCCC(=O)C(F)(F)C(F)(F)C(F)(F)C(F)(F)C(F)(F)C(F)(F)C(F)(F)F)C(O)C(O)C1O (stereo not given)
inactive: [1] -34.9% and -29.9% | [2] -22.2% and -30.1% | [3] -10% and -11.4% | [4] -2.5% and -8.2% | [5] -18.4% and -26.4% | [6] -2.9% and -3.6%

NC(Cc1cnc[nH]1)C(=O)O (stereo not given)
inactive: [1] -15.4% and 3.95% | [2] -27.9% and 0.2% | [3] 2.35% and 16.4% | [4] -0.05% and 3.55% | [5] -4.35% and 3.9% | [6] -20.9% and -3.1%

O=C(CCl)OCCC1CCCCC1
inactive: [1] 9.3% and -7.6% | [2] -16.7% and -17.1% | [3] 5.15% and -10.8% | [4] -8.7% and -29.4% | [5] 5.6% and 6.1% | [6] 1.4% and -16.4%

O=c1[nH]c(SCc2ccccc2[N+](=O)[O-])nc2nc[nH]c12
inactive: [1] -3.6% and -22.9% | [2] -20.8% and 6.4% | [3] -11.8% and -0.5% | [4] -12.7% and 23.1% | [5] -10.8% and -30% | [6] -1.9% and -8.05%

CCOC(=O)CNC(=O)C(Cc1ccccc1)NC(=O)c1ccccc1N (stereo not given)
inactive: [1] 14% and 12.7% | [2] -1.7% and -2.6% | [3] -0.1% and 9.95% | [4] -5.4% and -6.3% | [5] 8.7% and 4.45% | [6] 7.25% and 4.15%

CCCCCCCCCCCCc1ccccc1
inactive: [1] 2.15% and 17.9% | [2] 4.1% and 11.4% | [3] -4.15% and 2.6% | [4] 5.25% and -55.8% | [5] 18.2% and -19.8% | [6] 16.1% and -0.6%

O=C(CC(=O)Nc1ccccc1)Nc1ccccc1
inactive: [1] -3.55% and 32.1% | [2] -21% and 0.2% | [3] -5.95% and 23.4% | [4] 8.5% and 5.5% | [5] -28.6% and -1.65% | [6] -5.55% and 20.8%

N/N=C(/C(=O)c1ccccc1)c1ccccc1
inactive: [1] -10% and 18% | [2] 5.4% and 10% | [3] 5.4% and 0.5% | [4] 11.6% and -56% | [5] -3.1% and -1.85% | [6] 10.2% and 7.9%

CC1=C/C(=C(\c2cc(C)c(O)c(C(=O)O)c2)c2c(Cl)ccc(S(=O)(=O)O)c2Cl)C=C(C(=O)O)C1=O
inactive: [1] 25.6% and -15.2% | [2] 0.1% and -0.75% | [3] 22.8% and -4.2% | [4] 21.1% and -2.6% | [5] -3.05% and -7.4% | [6] 41.5% and -2.55%

COc1ccc(/C=C2/N=C(N/N=C\C(O)C(O)C(O)CO)NC2=O)cc1 (stereo not given)
inactive: [1] 1% and 34.4% | [2] 12.4% and 17.6% | [3] 3.55% and 13.3% | [4] 26.4% and 1.4% | [5] -6.95% and 21.9% | [6] -46% and 18.8%

CC(=O)OC1CC2CCC1(C)C2(C)C (stereo not given)
inactive: [1] 34.9% and 30.8% and -12.2% | [2] 26.9% and 26.1% and -20.2% | [3] 25.8% and -34.8% and -3.7% | [4] 19.9% and 18.3% and 5.2% | [5] 29.5% and -30.4% and 3.55% | [6] 4.85% and -78.1% and -14.2%

O=C(O)c1cc2ccccc2c(=O)[nH]1
inactive: [1] -2.25% and 29.4% | [2] 4.55% and 10.8% | [3] -6.9% and 21.9% | [4] 0.8% and 12.2% | [5] 0.9% and 4.45% | [6] 2.4% and -6.55%

NC(N)=NCCCC1NC(=O)C(Cc2ccc(O)cc2)NC1=O (stereo not given)
inactive: [1] 15.3% and -3.3% | [2] 21.8% and -3.25% | [3] 48.9% and -4.85% | [4] -5.05% and -8.55% | [5] 38.2% and 3.55% | [6] 33.2% and -1.6%

Cc1ccc(C(=O)/C=C/c2ccc3c(c2)OCO3)cc1
inactive: [1] -6.75% and 8.6% | [2] 16% and -4.7% | [3] 13.6% and 21.4% | [4] -8.95% and -1.75% | [5] 29.4% and 25.3% | [6] 15.4% and 37%

CC(=O)OCC1OC(n2c(C)c(C)cc(C#N)c2=S)C(OC(C)=O)C(OC(C)=O)C1OC(C)=O (stereo not given)
inactive: [1] -18.1% and 18.2% | [2] -10.2% and -13.2% | [3] -4.8% and -4.05% | [4] -23.4% and 18.9% | [5] -2.2% and 18.7% | [6] 4.3% and 14.9%

COC(=O)/C(Cc1cccc(OC(C)=O)c1C(=O)OC)=N/O
inactive: [1] -8.8% and 2.95% | [2] 16.2% and 12.4% | [3] 9.25% and -3.7% | [4] -10.5% and -99.8% | [5] -8.75% and 12.7% | [6] -13.2% and 3.55%

O=C(c1ccco1)C(O)c1ccco1 (stereo not given)
inactive: [1] 18.4% and -8.55% | [2] -12.6% and -3.75% | [3] 1.55% and 11.1% | [4] 3.95% and -7.7% | [5] 15.7% and 1.55% | [6] -0.05% and -12.2%

CC(=O)Nc1cc(NC(C)=O)c2ccccc2c1O
inactive: [1] -2.65% and 4.1% | [2] 22% and 5.85% | [3] 13.2% and 8% | [4] 6.05% and 25.1% | [5] 18.9% and 14.3% | [6] 2.7% and 6.75%

CCOC1(C)OC2OC(COC(c3ccccc3)(c3ccccc3)c3ccccc3)C(O)C(O)C2O1 (stereo not given)
76.2% (active) and 27.6% (inactive): [5]
inactive: [1] 63% and 48.6% | [2] 28.9% and 6.85% | [4] 24.9% and 28.4% | [6] 50.9% and 50%
95.2% (active) and 54.7% (inactive): [3]

CC(=O)O[C@@H]1C[C@H](C)CC[C@H]1C(C)C
inactive: [1] 5.85% and 0.6% | [2] -9.8% and -2.35% | [3] -3.05% and -3.7% | [4] 5.8% and 23% | [5] 4.5% and -1.45% | [6] -3.4% and -0.8%

O=C(CCCOc1ccc(Cl)cc1Cl)NC(Cc1c[nH]c2ccccc12)C(=O)O (stereo not given)
inactive: [1] -1.3% and 1.5% | [2] 0.15% and -1.95% | [3] 4.3% and -3.6% | [4] 19.1% and 18.7% | [5] -17.6% and -17.1% | [6] 7.2% and 10.7%

O=C(O)CCC(C(=O)O)N1C(=O)c2ccccc2C1=O (stereo not given)
inactive: [1] 9.3% and -0.9% | [2] -0.3% and -41.5% | [3] 0.3% and -24.4% | [4] -30.1% and -10.7% | [5] 3.75% and -48.2% | [6] 8.6% and -0.75%

C=CCN(CC=C)c1nc2ccccc2c(=O)[nH]1
inactive: [1] 39.6% and -6.7% | [2] 24.2% and -3.7% | [3] 22.5% and -3.8% | [4] 7.9% and -60.1% | [5] -2.25% and -12.4% | [6] 17.2% and 0.45%

Cc1ccc2c(c1)P(=O)(O)c1cc(C)ccc1S2(=O)=O
inactive: [1] -0.75% and 4.5% | [2] 11.2% and -2.65% | [3] 6.75% and -4.1% | [4] -1.1% and -1.2% | [5] 0.45% and -9.3% | [6] -1.1% and -0.2%

O=C(O)/C=C/c1ccccc1
inactive: [1] 15.1% and 41.8% | [2] 16.6% and 2.4% | [3] 27.5% and 7.65% | [4] 14.8% and 7.35% | [5] 4.1% and 19.3% | [6] 22.2% and 31.9%

CC(C)CCC(N)C(=O)O (stereo not given)
inactive: [1] -11.7% and 0.15% | [2] -14.9% and -0.55% | [3] -11.5% and -6% | [4] -42.5% and -15.7% | [5] -3.25% and 3.75% | [6] -22.6% and -2%

O=c1[nH]c(=O)n(C2OC(CO)C(O)C2O)c2ncncc12 (stereo not given)
inactive: [1] 3.15% and 12.4% | [2] 5.7% and 4.75% | [3] 31.2% and -0.75% | [4] 4.9% and 8.8% | [5] 16.4% and -30.4% | [6] -39.8% and -25.5%

O=C(Nc1nn[nH]n1)c1nc(-c2ccccc2)cc(=O)[nH]1
inactive: [1] -15.6% and -10.2% | [2] -3.75% and 9.5% | [3] 7.35% and 5.4% | [4] -49.8% and 1.15% | [5] 5.7% and -5.95% | [6] 1.95% and -2.25%

O=C(NC(=O)c1cn(C2OC(CO)C(O)C2O)c(=O)[nH]c1=O)OCc1ccccc1 (stereo not given)
inactive: [1] -3.55% and -14.8% | [2] -4.8% and 23.7% | [3] -25.6% and -8.85% | [4] 11.1% and 20.3% | [5] -19.6% and -17.8% | [6] -19.6% and 0.55%

COc1ccc(C(O)c2nccn2C)c(OC)c1 (stereo not given)
inactive: [1] -17.6% and -23.8% | [2] -3.55% and -10.8% | [3] -0.3% and -6.2% | [4] 14.7% and 10.1% | [5] 20.1% and 21% | [6] 5.35% and -6.35%
